The whole screen tested about 6,700 compounds, of which fewer than 10 were called active.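 How the source made its calls: active means mean percent activation across replicates above the confirmation screen cutoff of 4.91%; inactive means the rest.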 A selection follows.
biological target: G-protein coupled receptor 151 (Homo sapiens) (UniProt Q8TDV0); test: GPR151 activators, triplicate retest, confirmation, cell-based, PathHunter beta-arrestin, luminescence (AID 1508609); settings: GPR151 PathHunter beta-arrestin cells, 90 min, at 11.2 µM, active compounds read high, % of EA-reagent control over plate median
Sequence (Q8TDV0 whole entry, looked up): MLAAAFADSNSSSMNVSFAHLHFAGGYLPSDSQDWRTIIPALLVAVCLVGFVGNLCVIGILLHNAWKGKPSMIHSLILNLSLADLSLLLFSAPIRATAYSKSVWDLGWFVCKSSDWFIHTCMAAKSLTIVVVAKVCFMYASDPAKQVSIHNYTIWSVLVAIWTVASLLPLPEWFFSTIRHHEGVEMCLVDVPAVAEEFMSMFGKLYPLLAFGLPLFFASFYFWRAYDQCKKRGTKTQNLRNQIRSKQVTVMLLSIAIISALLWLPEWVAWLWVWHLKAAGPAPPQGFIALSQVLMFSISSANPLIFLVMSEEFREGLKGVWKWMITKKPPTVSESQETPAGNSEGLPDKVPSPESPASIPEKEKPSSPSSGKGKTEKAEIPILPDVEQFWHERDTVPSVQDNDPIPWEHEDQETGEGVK

activation, inactive:
c1ccc(NCc2cccc3ccccc23)nc1 -0.81%, COc1ccccc1C1C(C(N)=O)=C(C)Nc2nc(CCCO)nn21 (centres undefined) -0.72%, CC1CCN(C(=O)C(NS(=O)(=O)c2ccc3c(c2)oc(=O)n3C)C(C)C)CC1 (centres undefined) 0.12%, Cc1cc(=O)[nH]c(SCC(=O)Nc2cccc3ccccc23)n1 -0.05%, COc1cccc(C2SCC(=O)N2c2cccc(C)c2)c1OC (centres undefined) 0.31%, CC(C)(C)C1CCC(=NNC(=O)C(=O)NCCc2ccccc2)CC1 (centres undefined) 1.36%, C#CCOc1ccc(Br)cc1/C=C1\NC(=S)N(C)C1=O -0.05%, Cc1ccc(NC(=O)CCn2c(=O)oc3ccccc32)cc1Cl 0.81%, C(=N\N1CCN(c2ccccn2)CC1)/C1=C(N2CCOCC2)C(=C/c2ccccc2)/CC1 0.86%, CC(C)(C)C1(O)CCN2C[C@H]3c4ccccc4CCc4cccc(c43)[C@@H]2C1 (some centres undefined) -0.56%, CCOCCCNC(=O)NC1CCN(c2nc3ccccc3s2)CC1 0.63%, CCOC(=O)Cc1coc(NC(=O)c2ccc(Cl)cc2)n1 1.26%, CC(C)C(=O)NNS(=O)(=O)c1ccc([N+](=O)[O-])cc1 -0.02%, N#Cc1ccc(N2CCN(CCCNC(=O)Nc3ccccc3)CC2)cc1 -0.19%, O=C1Cc2cc(S(=O)(=O)Nc3cccc(Cl)c3)cc3c2N1CCC3 0.12%, COc1cccc(NC(=O)CN(C)S(=O)(=O)c2ccc3c(c2)SCC(=O)N3)c1 -0.01%, CCNc1nc(NC(C)C)nc(OCCOC(C)=O)n1 -0.68%, OCc1ccccc1CNc1ccc(F)cc1 0.05%, COCCNCCOc1ccc(C(C)(C)C)cc1 -1.21%, CCN(CC)C1CCN(C(=O)c2cc(COc3ccc4ncccc4c3)on2)C1 (centres undefined) -1.18%, COc1ccc(-c2cc(N)n(S(=O)(=O)c3ccccc3)n2)c(OC)c1 -0.31%, COc1cc2nc(-c3ccc4c(c3)C(=O)N(CCC(C)C)C4=O)oc(=O)c2cc1OC 0.42%, COc1ccc(Nc2nc(-c3ccc(F)cc3)cs2)c(OC)c1 -0.04%, CCCN1C(=O)c2ccc(C(=O)Nc3ccc(C(C)=O)cc3)cc2C1=O 0.09%, CC(C(=O)NCCN1CCOCC1)n1c2ccccc2c2cn[nH]c(=O)c21 (centres undefined) -0.57%, c1ccc2sc(-c3cnc4ccc(NC5CCOCC5)nn34)cc2c1 -1.36%, O=C(COc1ccc(Br)cc1CO)NCC(F)(F)F 0.36%, CCOc1ccc(NC(=O)N2CCN(CC)CC2)cc1 0.34%, CCc1ccc(N2N=C(C)/C(=C\c3ccc(-c4ccc5c(c4)C(=O)NC5=O)o3)C2=O)cc1 -0.14%, O=S(=O)(NCc1csc(-c2cccnc2)n1)c1ccc2ccccc2c1 0.68%, CCN1/C(=C/c2ccc3cc(C)ccc3[n+]2CC)Sc2ccc(-c3ccccc3)cc21 -0.55%, Cc1ccc(NC(=O)Cn2cc(-c3ccccc3)c(N3CCOCC3)n2)c(C)c1 -0.77%, CC1CCCCN1C(=O)c1cc2c(=O)n(C)c3ccccc3c2s1 (centres undefined) 0.54%, COc1cccc(/C=C2/C(=O)NC(=O)N(c3ccccc3F)C2=O)c1 0.99%, COC(=O)c1c(NC(=O)Nc2ccc(Cl)c(Cl)c2)sc2c1CCCC2 0.7%, O=C1NCCN(Cc2ccc(-c3ccccc3)cc2)C1CC(=O)N1CCCCC1 (centres undefined) 0.39%, Cc1ccc(C)c(CN2CCC(n3nccc3NC(=O)C(C)(C)C)CC2)c1 0.69%, CCn1c(COc2ccccc2)nnc1Sc1ccc([N+](=O)[O-])cc1C=O 0.71%, Cc1cc(N2CCOCC2)ccc1C=C1C(=O)c2ccccc2C1=O -0.77%, COC(=O)c1c(-c2ccccc2)csc1NC(=O)c1ccc(OC)c([N+](=O)[O-])c1 0.78%, Cc1ccc(C(=O)Oc2ccccc2/C=N/N=C2\NC(=O)C(CC(=O)O)S2)cc1 (centres undefined) -0.38%, Cc1ccc(S(=O)(=O)Cn2nnnc2CN2CCN(c3ccccc3F)CC2)cc1 1.76%, CCN(CC)c1nc(Nc2ccccc2)nc(Nc2ccccc2)n1 -0.22%, C=CCn1c2ccccc2c2nnc(SCc3[nH]c(=O)[nH]c3C(=O)CCCCC(=O)OCC)nc21 1.2%, COC(=O)c1cc(NC(=O)COc2ccc([N+](=O)[O-])cc2)cc(C(=O)OC)c1 0.64%, CC(C)COC(=O)c1ccc(NC(=O)C2C3C=CC(C3)C2C(=O)O)cc1 (centres undefined) 1.05%, O=C(N/N=C\C=C\c1ccccc1)c1ccccn1 -0.98%, COc1ccc(NC(=S)N2CCN(S(=O)(=O)c3ccc(F)cc3)CC2)c(OC)c1 -0.28%, Cc1cccn2c(=O)c3cc(C(=O)NC4CCCCC4)c(=N)n(C4CCCCC4)c3nc12 -0.69%, OCCC1CN(Cc2ccc3cc(F)ccc3n2)CCN1C1CCCC1 (centres undefined) 1.64%, O=C(Cn1c(=O)n(Cc2ccccc2)c(=O)c2ccccc21)c1ccccc1 1.26%, CCOc1c(Cl)cc(CNCc2ccccc2)cc1OC -0.5%, COC(=O)c1oc2ccc(Br)cc2c1NC(C)=O 0.35%, O=C(c1ccc(CNS(=O)(=O)c2ccc(Cl)cc2)cc1)N1CCCC1 1.92%, C=CCc1cccc(/C=N/NC(=O)CCC(=O)Nc2ccc(Br)cc2)c1O -0.44%, O=C(CN1CCOCC1)Nc1c(Cl)cc(Cl)cc1Cl 0.82%, CCOC(=O)c1ccc(NC(=O)c2ncn(-c3ccccc3)n2)cc1 0.02%, Cn1ncc2c(NNC(=O)Cc3cccc4ccccc34)ncnc21 0.44%, CCCCc1ccc(NC(=O)CN2C(=O)C(C)SC(C)C2=O)cc1 (centres undefined) 0.42%

From PubChem BioAssay AID1508609 (The Scripps Research Institute Molecular Screening Center, 2020)
